Source: PubChem (National Center for Advancing Translational Sciences (NCATS))
Compounds with a hit are over-represented: about 2.3% of the library has one in this group of screens.
Nrf2 block = Nrf2 pathway inhibition; A549 ARE-Fluc reporter, luciferase luminescence, 18-24 h; Potency, µM (doses to about 46 µM), inactives show at the highest dose activity change, negative = inhibition, usual class: inhibitors; 360,000 tested, 2.1% active; further: potency means the concentration at half of the fitted maximal effect; on the % scale 0 is the no-effect control and ±100 the full control effect; nearly all actives have a fitted effect of over 60% in size
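Quantitative HTS in A549 cells stably bearing an antioxidant response element-firefly luciferase construct. Inhibition of Nrf2-driven transcription was scored by luminescence after 18-24 h of compound exposure at 37 °C.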
Apoferritin bind = binds horse apoferritin like a general anesthetic; apoferritin/1-aminoanthracene competitive binding, fluorescence; Potency, µM (doses to about 77.5 µM), without a hit: top-dose activity change, negative = displacement, most hits filed as inhibitors; 350,000 tested, 0.074% active; AID 485281; further: potency means the concentration at half of the fitted maximal effect; on the % scale 0 is the no-effect control and ±100 the full control effect; nearly all actives have a fitted effect of over 20% in size
Target sequence (P02791 2-175 limits assumed): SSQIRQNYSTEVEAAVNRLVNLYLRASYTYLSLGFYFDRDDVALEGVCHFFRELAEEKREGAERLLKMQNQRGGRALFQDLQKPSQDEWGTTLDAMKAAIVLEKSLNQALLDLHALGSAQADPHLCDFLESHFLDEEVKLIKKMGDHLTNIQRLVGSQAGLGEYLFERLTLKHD
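Apoferritin-based anesthetic binding model; compound displacement of fluorescent 1-AMA measured as endpoint fluorescence after 10 minutes at room temperature, scaled to free-ligand and complex controls.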
Nrf2 ARE act = Nrf2 pathway activation | Potency, µM (titrated, usually from 46.1 µM), inactives show top-dose activation, usual class: activators | AREc32 ARE-luciferase reporter (MCF7-derived line), luminescence, 24 h | 410,000 tested, 0.31% active; further: potency means the concentration at half of the fitted maximal effect; % of control where 0% means no effect; nearly all actives have a fitted effect of over 65% in size
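Steps: seed AREc32_Fluc cells (1000/well, 5% FBS OPTI-MEM); incubate overnight at 37 deg C; add 23 nL compound; incubate 24 hr; add Steady-Glo; hold 30 min RT; read luminescence.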
Giardia killer = Giardia lamblia killing; 340,000 tested, 0.15% active; AID 540267; Giardia lamblia trophozoite viability; activity change, % at 7.66 µM, hits read low; in the data active means activity change below about -80%; inconclusive means between about -30% and that limit;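 further: parasites exposed to compound for two days anaerobically before the ATP read; on the % scale 0 is the no-effect control and ±100 the full control effect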
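Killing of trophozoites was scored by loss of ATP luminescence after a 48 hrs anaerobic exposure to compounds at 37 deg C, using 100 cells per well.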
mIDH1 inhibitor = blocks human mutant IDH1 R132H enzyme; 390,000 tested, 0.093% active; Potency, µM (titrated, usually from 76.6 µM), for the others: at the highest dose activity change, negative = inhibition, hits mostly inhibitors; IDH1-R132H enzyme, NADPH consumption, diaphorase/resazurin fluorescence; further: potency means the concentration at half of the fitted maximal effect; on the % scale 0 is the no-effect control and ±100 the full control effect; nearly all actives have a fitted effect of over 65% in size
Target sequence (O75874 whole entry R132H, stated change not applied): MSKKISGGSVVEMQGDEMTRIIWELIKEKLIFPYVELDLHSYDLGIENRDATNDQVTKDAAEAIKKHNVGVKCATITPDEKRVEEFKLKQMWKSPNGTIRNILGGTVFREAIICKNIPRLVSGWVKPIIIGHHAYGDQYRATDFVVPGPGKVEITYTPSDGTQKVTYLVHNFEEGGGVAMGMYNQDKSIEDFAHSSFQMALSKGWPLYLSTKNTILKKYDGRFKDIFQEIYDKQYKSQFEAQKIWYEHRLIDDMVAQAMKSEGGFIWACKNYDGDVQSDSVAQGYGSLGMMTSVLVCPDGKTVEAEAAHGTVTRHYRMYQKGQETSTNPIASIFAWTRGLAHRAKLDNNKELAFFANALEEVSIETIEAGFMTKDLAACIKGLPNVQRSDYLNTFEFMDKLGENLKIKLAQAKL
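IDH1-R132H (0.5 ug/mL) preincubated 30 min with compound, then NADPH (0.016 mM) and alpha-KG (2 mM) added; 80 min at RT, pH 7.5. Remaining NADPH coupled via diaphorase/resazurin to fluorescence (540/590 nm); concentration-response curves normalized to no-enzyme control.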
A549 viability = A549 cytotoxicity, counter-screen for Nrf2 inhibitors. A549 ARE-Fluc cells, CellTiter-Fluor viability, 18-24 h. Potency, µM (doses to about 46 µM), inactives show at the top dose activity change, negative = cytotoxicity, hits mostly inhibitors. 390,000 tested, 0.16% active. AID 504648; further: potency means the concentration at half of the fitted maximal effect; on the % scale 0 is the no-effect control and ±100 the full control effect
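Cytotoxicity counterscreen: CellTiter-Fluor fluorescence was measured in A549 ARE_Fluc cells after 18-24 h of compound exposure in a concentration series. The subsequent BugLite luminescent read reports ARE-luciferase activity.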
* hit, by the source's call; [ ] = dose if it differs, or a comment. Unless noted, the call rests on the fitted dose curve; in most records, active means well fitted curve in the direction sought with a large enough effect; inconclusive means small, poorly fitted or top-dose-only effect, or another doubt; inactive means no such curve, though single readings can be large; an effect the other way counts as inactive or inconclusive.

For CCCOC(=O)NCCCN(C)C the results were Apoferritin bind -8.4%.
CC(C)CC(N)C(=O)NC(C)C(=O)O (stereo unspecified) was read as Apoferritin bind 7.0%.
For O=C(NC1CCCCC1)c1ccc(Cn2c(SCc3cccc(F)c3)nc3cccnc32)cc1 the results were Nrf2 block -16.3%, Apoferritin bind -16.9%, Nrf2 ARE act 0.6%, mIDH1 inhibitor 0.1% and A549 viability 6.6%.
For COc1ccc(-n2cc(-c3ccc4c(c3)OCO4)n(CC(=O)Nc3cccc(C)c3C)c2=O)c(OC)c1 the results were Nrf2 block 13µM*, Apoferritin bind -10.9%, Nrf2 ARE act -1.5%, mIDH1 inhibitor -16.0% and A549 viability inconclusive.
Screening Cc1ccc(NS(=O)(=O)c2ccc3c(c2)CCO3)cc1C returned Nrf2 block inconclusive and A549 viability -1.2%.
`Cc1c(Cl)sn(-c2ccc(Cl)cc2)c1=O` gave Nrf2 block 25.9µM*, Apoferritin bind -18.9%, Nrf2 ARE act 0.1%, Giardia killer -2.5, mIDH1 inhibitor 0.0% and A549 viability inconclusive.
For CCOC(=O)c1ccc(CN(Cc2ccccc2C)S(=O)(=O)c2ccc(F)c(C(=O)Nc3cccc(OC)c3)c2)cc1 the results were Apoferritin bind -10.6%, Nrf2 ARE act 3.5%, mIDH1 inhibitor 14.5% and A549 viability -5.3%.
`COc1cc(CSc2nnnn2-c2ccc(C)cc2)cc(OC)c1OC` gave Nrf2 block 6.51µM*, Apoferritin bind -15.4%, Nrf2 ARE act -0.2%, Giardia killer -12.9, mIDH1 inhibitor 6.1% and A549 viability -8.0%.
`COCCN(CCOC)C(=O)c1ccc(CSc2nc3ccccc3s2)cc1` gave Nrf2 block 13µM*, Apoferritin bind -17.2%, Nrf2 ARE act 5.5%, Giardia killer -1.1, mIDH1 inhibitor 2.8% and A549 viability -16.8%.
Screening CCOc1ccc(C(=O)N/N=C(\c2ccccc2)c2ccccn2)cc1 returned Nrf2 block 20.6µM*, Apoferritin bind inconclusive, Nrf2 ARE act 7.9%, Giardia killer -15.5, mIDH1 inhibitor 3.7% and A549 viability inconclusive.
`CC(=O)OCC(=O)[C@@]1(O)CC[C@@H]2[C@H]3CCC4=CC(=O)CC[C@]4(C)[C@]3(F)[C@@H](O)C[C@@]21C` gave Apoferritin bind -12.1%[29.3 µM].
For COc1ccc(NC(=O)CSCC(=O)N2c3ccccc3CCc3ccccc32)cc1 the results were Nrf2 block -18.9%, Apoferritin bind 2.3%, Nrf2 ARE act 2.6%, Giardia killer -4.0, mIDH1 inhibitor -1.4% and A549 viability 15.8%.
CCn1cc2c(n1)-c1c(oc(C(=O)Nc3ccc(Br)cc3F)c1C)CC2 was read as Nrf2 block -3.8%, Apoferritin bind 4.7%, Nrf2 ARE act 4.1%, mIDH1 inhibitor -9.3% and A549 viability -1.1%.
`Cc1ccc(NC(=O)Nc2nnc(N(C)C3CCCCC3)s2)c(Cl)c1` gave Nrf2 block -4.9%, Apoferritin bind -10.7%, Nrf2 ARE act 0.4%, mIDH1 inhibitor 4.0% and A549 viability 3.9%.
Screening Cc1ccc(S(=O)(=O)NCc2ccc(C(=O)N3CCN(c4ccccc4)CC3)cc2)cc1 returned Nrf2 block 23.1µM*, Apoferritin bind -1.1%, Nrf2 ARE act -0.2%, Giardia killer 18.6, mIDH1 inhibitor 8.9% and A549 viability -5.3%.
`CCN(c1ccccc1)C(CNS(=O)(=O)c1ccccc1)c1ccccc1` (stereo unspecified) gave Nrf2 block 23.1µM*, Apoferritin bind 64.4%, Nrf2 ARE act 0.0% and A549 viability -24.3%.
For O=C(Nc1ccccc1)N1N=C(c2cccs2)CC1c1cccs1 (stereo unspecified) the results were Nrf2 block 23.1µM*, Apoferritin bind 15.0%, Nrf2 ARE act 2.1%, Giardia killer 22.5, mIDH1 inhibitor 9.4% and A549 viability -7.8%.
For CCCCNC(=S)NCCCc1cnc[nH]1 the results were Nrf2 block 8.3% and A549 viability 23.6%.
For Cc1ccccc1NC(=O)c1ccc([N+](=O)[O-])o1 the results were Nrf2 block -0.7%, Apoferritin bind -4.8%, Nrf2 ARE act inconclusive, Giardia killer inconclusive, mIDH1 inhibitor -7.9% and A549 viability -2.1%.
Screening CCC(=O)OC1(C(C)=O)CCC2C3CCC4=CC(=O)CCC4(C)C3CCC21C (stereo unspecified) returned Nrf2 block 1.16µM*, Nrf2 ARE act 5.7%, Giardia killer 14.1, mIDH1 inhibitor 5.0% and A549 viability 5.6%.
`COc1cccc(-n2c(-c3ccco3)nc3c(cnn3-c3ccc(Cl)cc3)c2=O)c1` gave Nrf2 block inconclusive, Apoferritin bind -5.6%, Nrf2 ARE act 0.5%, mIDH1 inhibitor -10.8% and A549 viability 2.3%.
Screening O=C(Nc1nc(-c2ccccn2)cs1)c1ccc(F)c(S(=O)(=O)N2CCOCC2)c1 returned Nrf2 block 8.2µM*, Nrf2 ARE act 2.8%, Giardia killer 8.8, mIDH1 inhibitor 3.3% and A549 viability inconclusive.
CCN(CC)S(=O)(=O)c1cccc(C(=O)N/N=C/c2ccc(O)c(O)c2O)c1 was read as Nrf2 block -27.9%, Apoferritin bind -13.9%, Nrf2 ARE act -0.5%, Giardia killer -13.0, mIDH1 inhibitor 12.1% and A549 viability -1.5%.
`Cc1ccc(Cl)c(NC(=O)COC(=O)c2ccccc2C(=O)c2ccc(Cl)c([N+](=O)[O-])c2)c1Cl` gave Nrf2 block 23.1µM*, Apoferritin bind -14.7%, Nrf2 ARE act 0.2%, Giardia killer -1.5, mIDH1 inhibitor 0.9% and A549 viability inconclusive.
For Cn1c(=O)c2nc(NCc3ccccc3)sc2n(C)c1=O the results were Nrf2 block inconclusive, Nrf2 ARE act 2.51µM*, Giardia killer 12.0, mIDH1 inhibitor -1.3% and A549 viability -0.5%.
CCOC(=O)Cc1ccc(NC(=O)Nc2nnc(N3CCCCC3C)s2)cc1 (stereo unspecified) was read as Nrf2 block 20.6µM*, Apoferritin bind -0.9%, Nrf2 ARE act 0.0%, mIDH1 inhibitor -4.5% and A549 viability inconclusive.
O=C(COc1ccccc1[N+](=O)[O-])Nc1ccc(N2CCN(C(=O)c3cccs3)CC2)cc1 was read as Nrf2 block 5.8µM*, Apoferritin bind inconclusive, Nrf2 ARE act 3.5%, Giardia killer 14.0, mIDH1 inhibitor 2.2% and A549 viability -12.8%.
